{
  "source": "ChEMBL document CHEMBL4513216",
  "about": "“Probing the Open Global Health Chemical Diversity Library for Multistage-Active Starting Points for Next-Generation Antimalarials” (ACS Infect Dis, 2020)",
  "note": "The campaign covered roughly 68,000 compounds. About 2,700 (4%) showed an effect of 50% or more. Shown is part of a subset that was picked to be rich in strong results.",
  "data": [
    {"system": "Plasmodium berghei", "test": "Screen against P. berghei liver stage (PbLuc), transformed with Luciferase, at 2uM", "assay_type": "functional, HepG2", "settings": "tested at 2 uM", "units": {"INHIBITION": "%"}, "values": [
      {"compound": "CNS(=O)(=O)Cc1cccc(CNc2ccc(C#N)cn2)c1", "INHIBITION": 19.12},
      {"compound": "CCc1n[nH]c(C(=O)NCCn2ccnc2C)c1C", "INHIBITION": 57.34},
      {"compound": "CNC(=O)CN1CCN(C(=O)c2ccn(C)c(=O)c2)CC1", "INHIBITION": -16.28},
      {"compound": "Cc1nn(C)c(C)c1C(=O)N1CCN(c2ccncc2Cl)CC1", "INHIBITION": 4},
      {"compound": "CCc1c(C(=O)NCC(=O)OCC2CC2)cnn1-c1ccc(C)cc1", "INHIBITION": -14.3},
      {"compound": "c1nc(N2CCCC(Cn3cncn3)C2)c2ccsc2n1", "note": "(stereo not drawn)", "INHIBITION": -1.74},
      {"compound": "CCNC(=O)NC1CCN(c2ccc(S(=O)(=O)CC)cc2)CC1", "INHIBITION": -6.38},
      {"compound": "COc1ccc(C(=O)C2CCCN(c3cnccn3)C2)c(C)c1", "note": "(stereo not drawn)", "INHIBITION": 16.87},
      {"compound": "CC(C)CC(=O)NCC(O)c1c(F)cccc1F", "note": "(stereo not drawn)", "INHIBITION": 14.96},
      {"compound": "CCCn1nccc1NC(=O)CN1CCCC1Cn1cccn1", "note": "(stereo not drawn)", "INHIBITION": 33.9},
      {"compound": "c1ncn(CC2CCCN(Cc3nc(C4CC4)no3)C2)n1", "note": "(stereo not drawn)", "INHIBITION": -8.84},
      {"compound": "Cc1cnnn1Cc1nnn2c1CN(Cc1cccs1)CCC2", "INHIBITION": 12.29},
      {"compound": "COCCN1CCc2cc(C(=O)NC(C)C)c(NCC(C)C)nc2CC1", "INHIBITION": 42.15},
      {"compound": "O=C(Cc1n[nH]c2ccccc12)N1CCCC1Cn1cccn1", "note": "(stereo not drawn)", "INHIBITION": -36.73},
      {"compound": "Cc1ccc(-c2cnn(CC(=O)NC(C)C)c2)cc1", "INHIBITION": 72.31},
      {"compound": "NC(=O)N1CC2(CCNCC2)c2cc(Cl)ccc21", "INHIBITION": 6.12},
      {"compound": "Fc1cnc(N2CCOC3(CCN(Cc4ccsc4)CC3)C2)nc1", "INHIBITION": -35.12},
      {"compound": "COc1cc(N2CCC3(CCCN(Cc4ccccn4)C3)C2)ncn1", "note": "(stereo not drawn)", "INHIBITION": -21.32},
      {"compound": "Cn1cc(C(=O)CC2CCCN2C(=O)c2cncc3ccccc23)cn1", "note": "(stereo not drawn)", "INHIBITION": 11.1},
      {"compound": "COc1cccc(-c2noc(C3CCN(Cc4ccc(C)cc4)C3)n2)c1", "note": "(stereo not drawn)", "INHIBITION": 58.96},
      {"compound": "COCCn1cc2c(n1)C(CNC(=O)c1cc(C)[nH]c1C)OCC2", "note": "(stereo not drawn)", "INHIBITION": 60.14},
      {"compound": "CC(C)(C)c1nnc(CN2CCCC2Cn2cncn2)o1", "note": "(stereo not drawn)", "INHIBITION": -13.06},
      {"compound": "Cc1ncc2c(n1)CN(Cc1nc(Cc3ccccc3)no1)CC2", "INHIBITION": -54.44},
      {"compound": "Cc1ccccc1N1CC(C)N(C(=O)CCn2cccn2)CC1=O", "note": "(stereo not drawn)", "INHIBITION": 51.08},
      {"compound": "O=S(=O)(NCC1(c2cccs2)CCOCC1)c1ccc2c(c1)OCCO2", "INHIBITION": -12.08},
      {"compound": "O=C(CN1CC(c2nc(-c3ccco3)no2)C1)NCc1ccc(F)cc1", "INHIBITION": 25.69},
      {"compound": "O=C1C[C@H]2[C@@H](CCN2C(=O)Cc2ccccc2)N1Cc1cccnc1", "INHIBITION": 30.4},
      {"compound": "N#Cc1ccc(CN2CCNC(=O)C2c2cccs2)cc1", "note": "(stereo not drawn)", "INHIBITION": -15.67},
      {"compound": "CCOCC1CN(Cc2cnn(C)c2)Cc2nn(C)cc21", "note": "(stereo not drawn)", "INHIBITION": 19.44},
      {"compound": "COc1cccc(OCCc2cncc(C(N)=O)c2)c1", "INHIBITION": -18.52},
      {"compound": "Cn1cc(N2C(=O)CC[C@@H]3[C@H]2CCN3Cc2nccs2)cn1", "INHIBITION": -20.87},
      {"compound": "O=C(CCc1nc(C2CC2)no1)c1ccc(F)c(F)c1", "INHIBITION": -44.84},
      {"compound": "Cc1nc(CCNC(=O)NC(C)Cn2cccn2)cs1", "note": "(stereo not drawn)", "INHIBITION": 38.76},
      {"compound": "O=C(c1cccnc1)N1CCC(Oc2cccc(C(F)(F)F)c2)CC1", "INHIBITION": 45.82},
      {"compound": "COCCN(Cc1ccccn1)C(=O)Nc1cccnc1N1CCCC1", "INHIBITION": -40.03},
      {"compound": "CN(C)CCCN1CC2(CCN(C3CCCOC3)CC2)OC1=O", "note": "(stereo not drawn)", "INHIBITION": 24.81},
      {"compound": "Cc1c(CN2CC[C@@H](N3CCC(O)CC3)[C@H](O)C2)[nH]c2ccc(F)cc12", "INHIBITION": 51.43},
      {"compound": "O=C(C1CCCc2[nH]ncc21)N1CCCCCC1", "note": "(stereo not drawn)", "INHIBITION": -0.54},
      {"compound": "CC(C)n1cnnc1C1CCCN(S(=O)(=O)CC2CCCC2)C1", "note": "(stereo not drawn)", "INHIBITION": 60.42},
      {"compound": "CN1CCC(N(CCc2ccccc2)C(=O)c2ccc(C#N)nc2)CC1", "INHIBITION": 31.12},
      {"compound": "CC(O)CCn1ccc2[nH]c(=O)c(C#N)cc2c1=O", "note": "(stereo not drawn)", "INHIBITION": 44.41},
      {"compound": "Cc1ncc(CN2CCCC(c3nc4ccccc4n3C(C)C)C2)s1", "note": "(stereo not drawn)", "INHIBITION": 61.57},
      {"compound": "Cc1ncsc1CN1Cc2cn(C)nc2C(COCC2CC2)C1", "note": "(stereo not drawn)", "INHIBITION": -64.59},
      {"compound": "CC(=O)NC(Cc1c[nH]c2cc(F)ccc12)C(=O)Nc1cnn(C)c1", "note": "(stereo not drawn)", "INHIBITION": 11.32},
      {"compound": "Cc1cc(C)n(C2CCCN(C(=O)c3cccc4[nH]ncc34)C2)n1", "note": "(stereo not drawn)", "INHIBITION": -15.33},
      {"compound": "CC(=O)c1cccc(NC(=O)Cn2cnc(-c3cccs3)cc2=O)c1", "INHIBITION": 50.7},
      {"compound": "CCc1nc(CN(C(C)=O)C2CCN(CCc3ccncc3)C2)no1", "note": "(stereo not drawn)", "INHIBITION": -21.22},
      {"compound": "O=C1C(Nc2nccn3cnnc23)CCN1c1cccc(Cl)c1", "note": "(stereo not drawn)", "INHIBITION": 34.89},
      {"compound": "COc1ccc2c(c1)CN(Cc1nc3c(cnn3C)c(=O)[nH]1)CC2", "INHIBITION": 27.55},
      {"compound": "Cc1ncsc1CCN(C)Cc1ccc(Br)o1", "INHIBITION": 34.18},
      {"compound": "CN1CCCN(S(=O)(=O)c2cccc(C(=O)N3CCCCCC3)c2)CC1", "INHIBITION": 54.75},
      {"compound": "O=C(C1=CCCC1)N1CCC[C@]2(C[C@@H](OCc3ccccn3)CO2)C1", "INHIBITION": 3.72},
      {"compound": "Cc1ccc(CN(C)C(=O)Cn2nc(-c3ccc(F)cc3)oc2=O)cc1", "INHIBITION": 5.28}
    ]}
  ]
}
